PubChem BioAssay AID1159580 (chemical genetic matrix, 2015)
Hit rate of the full screen: of about 5,500 compounds, about 2,000 (36%) were called active. About 18% were inconclusive and are not listed. No stated cut-off is given here; in the data, active means normalized growth mostly below about 0.91 (no sharp cut-off); inconclusive means no clear call, values can overlap the other calls; inactive means mostly above about 0.92. This is one part of the list.

Assay: chemical genetic growth profiling, strain panel (AID 1159580);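 further: tested at 20 µM; growth read once vehicle control cultures reached saturation at 30 °C; 1 = growth at the plate median or of vehicle wells; lower values mean less growth of the strain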
Details: growth OD
[1] = S. cerevisiae deletion strains, locus YAL013W, strain DEP1, hits give low values
[2] = S. cerevisiae deletion strains, locus YBR229C, strain ROT2, hits give low values
[3] = S. cerevisiae deletion strains, locus YDL101C, strain DUN1, hits give low values
[4] = S. cerevisiae deletion strains, locus YDR150W, strain NUM1, hits give low values
[5] = S. cerevisiae deletion strains, locus YEL061C, strain CIN8, hits give low values
[6] = S. cerevisiae deletion strains, locus YGR078C, strain PAC10, hits give low values
[7] = S. cerevisiae deletion strains, locus YHR030C, strain SLT2, hits give low values
[8] = S. cerevisiae deletion strains, locus YHR087W, strain rtc3, hits give low values
[9] = S. cerevisiae deletion strains, locus YJR043C, strain POL32, hits give low values
[10] = S. cerevisiae deletion strains, locus YJR075W, strain HOC1, hits give low values
[11] = S. cerevisiae deletion strains, locus YLR039C, strain RIC1, hits give low values
[12] = S. cerevisiae deletion strains, locus YLR058C, strain SHM2 (second series), hits give low values
[13] = S. cerevisiae deletion strains, locus YLR085C, strain ARP6, hits give low values
[14] = S. cerevisiae deletion strains, locus YLR262C, strain YPT6, hits give low values
[15] = S. cerevisiae deletion strains, locus YML094W, strain GIM5, hits give low values
[16] = S. cerevisiae deletion strains, locus YMR219W, strain ESC1, hits give low values
[17] = S. cerevisiae deletion strains, locus YMR263W, strain SAP30, hits give low values
[18] = S. cerevisiae deletion strains, locus YNL153C, strain GIM3, hits give low values
[19] = S. cerevisiae deletion strains, locus YNL298W, strain CLA4 (second series), hits give low values
[20] = S. cerevisiae deletion strains, locus YNL322C, strain KRE1, hits give low values
[21] = S. cerevisiae deletion strains, locus YNR030W, strain Alg12, hits give low values
[22] = S. cerevisiae deletion strains, locus YPL055C, strain LGE1, hits give low values
[23] = S. cerevisiae deletion strains, locus YPL241C, strain CIN2, hits give low values
[24] = S. cerevisiae deletion strains, locus YPR135W, strain CTF4, hits give low values
[25] = S. cerevisiae strains, strain wild type, hits give low values
[26] = S. cerevisiae deletion strains, locus YJL187C, strain SWE1, hits give low values

Measured: normalized growth

COC(=O)c1ccc(C(=O)OC)nc1
inactive: [1] 1 | [2] 0.994 | [3] 0.977 | [4] 0.976 | [5] 0.999 | [6] 0.997 | [7] 0.982 | [8] 0.995 | [9] 1 | [10] 0.993 | [11] 0.973 | [12] 1 | [13] 1.01 | [14] 0.984 | [15] 0.942 | [16] 0.998 | [17] 1.02 | S. cerevisiae deletion strains, locus YNL128W, strain TEP1, hits give low values 0.987 | [18] 1 | [19] 1 | [20] 0.992 | [21] 0.998 | [22] 0.991 | [23] 0.949 | [24] 0.967 | [25] 0.989

COC(=O)c1ccc(-c2ccccc2F)cc1
inactive: [1] 0.984 | [2] 0.982 | [3] 0.987 | S. cerevisiae deletion strains, locus YDL134C, strain PPH21, hits give low values 0.974 | [4] 0.971 | [5] 0.927 | [6] 0.962 | [8] 0.968 | [26] 0.961 | [9] 0.94 | [10] 0.893 | [11] 0.796 | [12] 0.99 | [14] 0.929 | [15] 0.958 | [16] 0.991 | [17] 0.971 | [18] 0.968 | [19] 0.897 | [20] 0.999 | [21] 0.957 | [22] 0.917 | [23] 0.89 | [24] 0.786
active: [7] 0.681 | S. cerevisiae deletion strains, locus YKL190W, strain CNB1, hits give low values 0.857 | [13] 0.696 | [25] 0.901

CC/C(=N/Oc1ccc(C(F)(F)F)cn1)c1ccc(-c2ccccc2F)cc1
inactive: [1] 1.01 | [2] 1.01 | [3] 0.995 | [4] 0.981 | [5] 0.992 | [6] 1.01 | [7] 1.12 | [8] 1.02 | [26] 0.999 | [9] 0.987 | [10] 0.991 | [11] 1.03 | [12] 0.999 | [13] 1.04 | [14] 1.03 | [15] 1.01 | [16] 1 | [17] 0.996 | [18] 1 | [19] 1.05 | [20] 0.986 | [21] 1.02 | S. cerevisiae deletion strains, locus YOL006C, strain TOP1, hits give low values 1.06 | [22] 0.984 | [23] 1.01 | [24] 1.05 | [25] 1.02
